# In publication PMC7862700, “An all-to-all approach to the identification of sequence-specific readers for epigenetic DNA modifications on cytosine”:
# Legend:
# Assay in all cases: DAPPL (digital affinity profiling via proximity ligation, sequencing); 10 mM Tris-HCl pH 7.5, 50 mM NaCl, 1 mM DTT, 4% glycerol, room temperature, 30 min; GST-TFs on glutathione beads, 16-mer random dsDNA library, 0.1% formaldehyde crosslink after washing; high values mean tight binding
# FEV = molecular target: T1, FEV (Homo sapiens, UniProt Q99581 1-238); settings: protein: recombinant; tags: N-terminal GST; dsDNA, one strand shown
# T1 sequence: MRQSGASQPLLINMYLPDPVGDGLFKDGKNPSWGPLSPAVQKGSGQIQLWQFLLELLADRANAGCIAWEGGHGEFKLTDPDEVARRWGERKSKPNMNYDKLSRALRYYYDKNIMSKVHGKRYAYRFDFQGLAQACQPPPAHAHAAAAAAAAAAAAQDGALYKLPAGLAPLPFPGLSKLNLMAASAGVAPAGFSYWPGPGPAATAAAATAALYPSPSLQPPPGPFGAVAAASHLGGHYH
# Method in brief: (§1)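 In yeast, human transcription factors were expressed with a GST fusion, then pulled down on glutathione beads and given DNA barcodes. Pooled with a tag-only sample, they were exposed to 200 nmole of a 16-mer random double-stranded DNA library (Tris/NaCl/DTT/glycerol buffer, room temperature, 30 min), washed, crosslinked with 0.1% formaldehyde, proximity-ligated using BsaI/T4 ligase for 1 h at 37 °C, PCR-amplified and read on an Illumina NextSeq500. Each hexamer's frequency of reads for a factor, divided by the matching frequency for the tag-only sample, gives the binding signal.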
# ETV5 = ETV5 (Homo sapiens, UniProt P41161 1-510); settings: protein: recombinant; tags: N-terminal GST; dsDNA, one strand shown
# Method in brief: as §1
# HSF1 = HSF1 (Homo sapiens, UniProt Q00613 1-529); settings: protein: recombinant; tags: N-terminal GST; chain copies: 3; dsDNA, one strand shown
# Method in brief: as §1
# SPIC = molecular target: T2, SPIC (Homo sapiens, UniProt Q8N5J4 1-248); settings: protein: recombinant; tags: N-terminal GST; dsDNA, one strand shown
# T2 sequence: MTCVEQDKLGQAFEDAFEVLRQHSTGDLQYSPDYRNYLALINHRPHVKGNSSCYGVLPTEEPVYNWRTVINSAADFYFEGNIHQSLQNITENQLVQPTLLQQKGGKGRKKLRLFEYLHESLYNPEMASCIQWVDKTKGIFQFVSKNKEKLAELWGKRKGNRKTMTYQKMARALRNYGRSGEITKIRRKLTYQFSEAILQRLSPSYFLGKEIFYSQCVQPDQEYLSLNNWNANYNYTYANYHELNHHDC
# Method in brief: as §1
# ELF4 = ELF4 (Homo sapiens, UniProt Q99607 1-663); settings: protein: recombinant; tags: N-terminal GST; dsDNA, one strand shown
# Method in brief: as §1
# ELK4 = molecular target: T3, ELK4 (Homo sapiens, UniProt P28324-2 1-405); settings: protein: recombinant; tags: N-terminal GST; dsDNA, one strand shown
# T3 sequence: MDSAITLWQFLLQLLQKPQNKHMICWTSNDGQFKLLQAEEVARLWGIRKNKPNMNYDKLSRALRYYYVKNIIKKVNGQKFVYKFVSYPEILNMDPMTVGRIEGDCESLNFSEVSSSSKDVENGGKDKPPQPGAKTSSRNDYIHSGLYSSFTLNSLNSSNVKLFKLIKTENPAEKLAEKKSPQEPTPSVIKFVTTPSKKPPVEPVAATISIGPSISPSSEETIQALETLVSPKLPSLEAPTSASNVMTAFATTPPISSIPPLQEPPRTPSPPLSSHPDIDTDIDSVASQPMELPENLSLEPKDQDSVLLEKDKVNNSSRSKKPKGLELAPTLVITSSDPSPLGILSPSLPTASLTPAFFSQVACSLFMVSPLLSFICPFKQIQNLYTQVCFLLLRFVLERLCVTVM
# Method in brief: as §1
# ETV2 = molecular target: T4, ETV2 (Homo sapiens, UniProt O00321 1-342); settings: protein: recombinant; tags: N-terminal GST; dsDNA, one strand shown
# T4 sequence: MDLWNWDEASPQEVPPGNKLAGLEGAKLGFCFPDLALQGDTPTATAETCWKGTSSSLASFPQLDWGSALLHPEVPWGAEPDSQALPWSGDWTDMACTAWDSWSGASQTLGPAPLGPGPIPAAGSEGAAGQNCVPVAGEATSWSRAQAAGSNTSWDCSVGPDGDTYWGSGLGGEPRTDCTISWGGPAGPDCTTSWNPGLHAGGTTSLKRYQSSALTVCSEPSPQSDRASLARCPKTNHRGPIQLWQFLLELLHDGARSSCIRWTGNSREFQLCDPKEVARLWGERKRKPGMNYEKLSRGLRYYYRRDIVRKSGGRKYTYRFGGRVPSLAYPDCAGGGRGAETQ
# Method in brief: as §1
# ELF3 = molecular target: T5, ELF3 (Homo sapiens, UniProt P78545 1-371); settings: protein: recombinant; tags: N-terminal GST; dsDNA, one strand shown
# T5 sequence: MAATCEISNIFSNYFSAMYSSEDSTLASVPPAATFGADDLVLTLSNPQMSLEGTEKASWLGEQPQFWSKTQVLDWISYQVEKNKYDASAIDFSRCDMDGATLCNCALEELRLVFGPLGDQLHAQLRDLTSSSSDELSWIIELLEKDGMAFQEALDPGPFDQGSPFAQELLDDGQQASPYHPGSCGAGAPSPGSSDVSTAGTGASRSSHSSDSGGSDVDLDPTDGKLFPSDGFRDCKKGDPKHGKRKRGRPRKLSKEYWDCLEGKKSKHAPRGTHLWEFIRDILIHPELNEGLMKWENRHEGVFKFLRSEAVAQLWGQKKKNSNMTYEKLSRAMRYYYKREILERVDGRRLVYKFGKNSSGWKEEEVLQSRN
# Method in brief: as §1
# CRX = CRX (Homo sapiens, UniProt O43186 1-299); settings: protein: recombinant; tags: N-terminal GST; dsDNA, one strand shown
# Method in brief: as §1
# ETV1 = ETV1 (Homo sapiens, UniProt P50549 1-477); settings: protein: recombinant; tags: N-terminal GST; dsDNA, one strand shown
# Method in brief: as §1
# ERF = molecular target: T6, ERF (Homo sapiens, UniProt P50548 1-548); settings: protein: recombinant; tags: N-terminal GST; dsDNA, one strand shown
# T6 sequence: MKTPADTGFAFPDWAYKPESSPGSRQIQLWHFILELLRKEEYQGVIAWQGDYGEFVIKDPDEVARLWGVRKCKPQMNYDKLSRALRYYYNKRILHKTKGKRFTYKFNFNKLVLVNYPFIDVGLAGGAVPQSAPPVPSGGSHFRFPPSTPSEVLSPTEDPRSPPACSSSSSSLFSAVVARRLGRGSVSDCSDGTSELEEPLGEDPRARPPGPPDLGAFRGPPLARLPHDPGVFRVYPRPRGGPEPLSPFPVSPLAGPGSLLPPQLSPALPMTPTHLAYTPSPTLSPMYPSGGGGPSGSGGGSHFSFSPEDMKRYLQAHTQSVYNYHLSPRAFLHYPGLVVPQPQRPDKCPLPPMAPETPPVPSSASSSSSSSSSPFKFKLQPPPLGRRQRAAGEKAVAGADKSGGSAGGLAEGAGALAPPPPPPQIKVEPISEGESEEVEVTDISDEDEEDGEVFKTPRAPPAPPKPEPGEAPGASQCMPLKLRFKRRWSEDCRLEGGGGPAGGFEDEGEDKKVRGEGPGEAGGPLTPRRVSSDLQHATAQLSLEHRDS
# Method in brief: as §1
# ETV3L = molecular target: T7, ETV3L (Homo sapiens, UniProt Q6ZN32 1-361); settings: protein: recombinant; tags: N-terminal GST; dsDNA, one strand shown
# T7 sequence: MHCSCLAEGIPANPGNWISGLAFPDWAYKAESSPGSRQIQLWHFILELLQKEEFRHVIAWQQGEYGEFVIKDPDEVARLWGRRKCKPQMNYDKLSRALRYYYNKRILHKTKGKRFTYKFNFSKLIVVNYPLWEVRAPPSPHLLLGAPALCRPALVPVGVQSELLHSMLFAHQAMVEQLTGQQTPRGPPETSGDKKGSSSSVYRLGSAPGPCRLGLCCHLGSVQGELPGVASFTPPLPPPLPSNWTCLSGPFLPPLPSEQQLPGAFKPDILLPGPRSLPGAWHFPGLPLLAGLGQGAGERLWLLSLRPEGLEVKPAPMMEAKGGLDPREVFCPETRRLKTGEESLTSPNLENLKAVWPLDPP
# Method in brief: as §1
# ETS2 = molecular target: T8, ETS2 (Homo sapiens, UniProt P15036 1-469); settings: protein: recombinant; tags: N-terminal GST; dsDNA, one strand shown
# T8 sequence: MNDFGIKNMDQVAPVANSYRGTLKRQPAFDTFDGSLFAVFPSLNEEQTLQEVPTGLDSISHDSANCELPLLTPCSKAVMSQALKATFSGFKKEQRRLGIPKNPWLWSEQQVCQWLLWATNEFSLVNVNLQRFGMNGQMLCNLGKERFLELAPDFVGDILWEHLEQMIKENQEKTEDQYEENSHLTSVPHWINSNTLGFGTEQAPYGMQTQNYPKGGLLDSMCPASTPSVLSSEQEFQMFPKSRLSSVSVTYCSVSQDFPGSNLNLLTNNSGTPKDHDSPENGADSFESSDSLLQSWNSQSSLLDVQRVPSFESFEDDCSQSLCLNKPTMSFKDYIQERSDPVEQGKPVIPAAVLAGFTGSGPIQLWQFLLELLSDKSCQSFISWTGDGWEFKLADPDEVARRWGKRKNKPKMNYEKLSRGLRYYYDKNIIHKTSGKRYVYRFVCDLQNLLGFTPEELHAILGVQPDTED
# Method in brief: as §1
# SPDEF = molecular target: T9, SPDEF (Homo sapiens, UniProt O95238 1-335); settings: protein: recombinant; tags: N-terminal GST; dsDNA, one strand shown
# T9 sequence: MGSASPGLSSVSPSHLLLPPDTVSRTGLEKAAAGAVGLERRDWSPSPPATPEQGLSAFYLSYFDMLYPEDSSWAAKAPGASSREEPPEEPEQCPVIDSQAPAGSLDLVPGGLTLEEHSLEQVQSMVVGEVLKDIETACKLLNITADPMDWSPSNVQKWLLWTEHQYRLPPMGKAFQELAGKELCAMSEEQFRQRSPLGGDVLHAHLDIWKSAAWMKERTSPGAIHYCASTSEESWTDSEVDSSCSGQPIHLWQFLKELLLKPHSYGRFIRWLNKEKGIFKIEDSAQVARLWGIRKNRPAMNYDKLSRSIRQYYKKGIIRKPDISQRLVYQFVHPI
# Method in brief: as §1
# ETV7 = molecular target: T10, ETV7 (Homo sapiens, UniProt Q9Y603 1-341); settings: protein: recombinant; tags: N-terminal GST; dsDNA, one strand shown
# T10 sequence: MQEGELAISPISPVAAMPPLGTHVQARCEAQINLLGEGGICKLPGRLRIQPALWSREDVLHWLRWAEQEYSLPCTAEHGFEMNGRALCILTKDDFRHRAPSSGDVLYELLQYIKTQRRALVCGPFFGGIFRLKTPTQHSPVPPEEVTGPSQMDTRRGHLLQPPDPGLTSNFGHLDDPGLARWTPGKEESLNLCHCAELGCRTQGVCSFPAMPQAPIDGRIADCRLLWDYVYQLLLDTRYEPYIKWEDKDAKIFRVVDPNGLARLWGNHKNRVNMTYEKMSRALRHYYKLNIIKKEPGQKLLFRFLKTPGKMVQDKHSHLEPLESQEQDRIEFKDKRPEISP
# Method in brief: as §1
# ELF5 = molecular target: T11, ELF5 (Homo sapiens, UniProt Q9UKW6-2 1-255); settings: protein: recombinant; tags: N-terminal GST; dsDNA, one strand shown
# T11 sequence: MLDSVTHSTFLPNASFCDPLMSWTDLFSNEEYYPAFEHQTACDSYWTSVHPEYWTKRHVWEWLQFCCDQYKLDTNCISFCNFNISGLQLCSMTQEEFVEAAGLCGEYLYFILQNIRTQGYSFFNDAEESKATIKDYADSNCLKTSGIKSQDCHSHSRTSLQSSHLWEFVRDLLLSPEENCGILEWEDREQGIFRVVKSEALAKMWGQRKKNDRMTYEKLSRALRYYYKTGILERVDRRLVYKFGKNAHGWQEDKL
# Method in brief: as §1
# ETV3 = molecular target: T12, ETV3 (Homo sapiens, UniProt P41162-2 1-143); settings: protein: recombinant; tags: N-terminal GST; dsDNA, one strand shown
# T12 sequence: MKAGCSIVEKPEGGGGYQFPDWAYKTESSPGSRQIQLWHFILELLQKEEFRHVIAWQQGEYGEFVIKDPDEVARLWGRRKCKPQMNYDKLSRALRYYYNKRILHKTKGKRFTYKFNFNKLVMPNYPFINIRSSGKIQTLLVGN
# Method in brief: as §1
# ETV6 = ETV6 (Homo sapiens, UniProt P41212 1-452); settings: protein: recombinant; tags: N-terminal GST; dsDNA, one strand shown
# Method in brief: as §1
# Chain of ETV1 (P50549 whole entry): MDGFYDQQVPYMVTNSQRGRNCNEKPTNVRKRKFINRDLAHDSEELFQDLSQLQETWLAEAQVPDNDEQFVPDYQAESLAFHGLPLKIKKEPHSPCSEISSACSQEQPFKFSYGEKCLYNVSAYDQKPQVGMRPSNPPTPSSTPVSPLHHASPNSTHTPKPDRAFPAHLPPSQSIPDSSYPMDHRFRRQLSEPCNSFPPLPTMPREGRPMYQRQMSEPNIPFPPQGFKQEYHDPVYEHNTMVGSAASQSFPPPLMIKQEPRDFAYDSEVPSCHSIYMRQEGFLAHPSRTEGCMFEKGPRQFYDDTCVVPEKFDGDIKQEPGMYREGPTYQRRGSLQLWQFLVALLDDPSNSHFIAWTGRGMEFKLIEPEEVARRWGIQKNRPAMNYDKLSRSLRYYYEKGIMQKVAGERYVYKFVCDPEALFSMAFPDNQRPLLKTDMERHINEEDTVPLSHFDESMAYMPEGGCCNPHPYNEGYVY
# Chain of ELF4 (Q99607 whole entry): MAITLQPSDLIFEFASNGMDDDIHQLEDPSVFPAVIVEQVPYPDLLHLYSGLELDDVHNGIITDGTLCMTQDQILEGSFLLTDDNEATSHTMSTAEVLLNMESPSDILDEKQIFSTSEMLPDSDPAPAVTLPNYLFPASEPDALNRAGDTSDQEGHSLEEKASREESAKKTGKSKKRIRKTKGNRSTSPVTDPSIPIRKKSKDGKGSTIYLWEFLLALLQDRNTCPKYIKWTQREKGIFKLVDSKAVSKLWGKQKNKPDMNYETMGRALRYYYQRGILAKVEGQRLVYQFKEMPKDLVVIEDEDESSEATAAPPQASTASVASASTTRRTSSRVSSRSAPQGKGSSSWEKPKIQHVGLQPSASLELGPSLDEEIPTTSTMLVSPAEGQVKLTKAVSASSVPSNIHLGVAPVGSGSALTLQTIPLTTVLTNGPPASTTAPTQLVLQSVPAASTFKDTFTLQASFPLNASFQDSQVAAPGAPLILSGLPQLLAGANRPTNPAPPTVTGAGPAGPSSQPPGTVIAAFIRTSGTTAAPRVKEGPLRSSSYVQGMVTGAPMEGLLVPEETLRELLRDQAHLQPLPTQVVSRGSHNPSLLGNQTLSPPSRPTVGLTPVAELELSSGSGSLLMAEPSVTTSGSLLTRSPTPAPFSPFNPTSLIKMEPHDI
# Chain of ETV5 (P41161 whole entry): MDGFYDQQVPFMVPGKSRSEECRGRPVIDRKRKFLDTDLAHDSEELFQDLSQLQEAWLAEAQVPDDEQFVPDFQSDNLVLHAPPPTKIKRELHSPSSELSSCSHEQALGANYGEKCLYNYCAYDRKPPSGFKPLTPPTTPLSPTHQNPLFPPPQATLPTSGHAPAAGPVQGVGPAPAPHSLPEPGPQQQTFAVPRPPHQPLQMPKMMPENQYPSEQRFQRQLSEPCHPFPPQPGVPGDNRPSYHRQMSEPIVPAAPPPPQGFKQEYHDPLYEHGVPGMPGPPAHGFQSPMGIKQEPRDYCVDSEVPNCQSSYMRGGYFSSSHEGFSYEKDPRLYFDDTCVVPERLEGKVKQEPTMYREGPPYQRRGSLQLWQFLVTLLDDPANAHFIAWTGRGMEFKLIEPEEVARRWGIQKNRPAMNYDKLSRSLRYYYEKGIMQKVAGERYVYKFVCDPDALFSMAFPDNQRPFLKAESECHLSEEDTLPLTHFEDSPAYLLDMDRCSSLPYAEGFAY
# Chain of ETV6 (P41212 whole entry): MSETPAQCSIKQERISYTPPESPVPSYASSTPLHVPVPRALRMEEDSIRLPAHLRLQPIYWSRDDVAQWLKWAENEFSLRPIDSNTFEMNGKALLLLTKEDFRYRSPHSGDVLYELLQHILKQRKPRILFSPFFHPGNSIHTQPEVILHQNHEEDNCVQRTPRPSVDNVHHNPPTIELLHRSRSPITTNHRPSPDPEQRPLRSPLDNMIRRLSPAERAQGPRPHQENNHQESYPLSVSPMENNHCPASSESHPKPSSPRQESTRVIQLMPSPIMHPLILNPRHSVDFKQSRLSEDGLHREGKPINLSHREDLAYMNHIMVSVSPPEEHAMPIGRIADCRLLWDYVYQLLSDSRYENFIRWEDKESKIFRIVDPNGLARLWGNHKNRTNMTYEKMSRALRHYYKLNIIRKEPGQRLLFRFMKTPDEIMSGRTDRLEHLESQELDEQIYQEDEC
# Chain of CRX (O43186 whole entry): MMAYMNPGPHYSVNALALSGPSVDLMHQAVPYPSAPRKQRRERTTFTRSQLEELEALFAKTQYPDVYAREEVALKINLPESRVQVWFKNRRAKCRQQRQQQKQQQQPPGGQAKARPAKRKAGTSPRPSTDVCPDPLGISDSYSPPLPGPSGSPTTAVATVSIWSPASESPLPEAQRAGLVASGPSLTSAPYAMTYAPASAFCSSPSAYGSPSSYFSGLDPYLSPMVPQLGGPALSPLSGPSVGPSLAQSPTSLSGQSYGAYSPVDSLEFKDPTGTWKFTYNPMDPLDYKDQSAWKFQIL
# Chain of HSF1 (Q00613 whole entry): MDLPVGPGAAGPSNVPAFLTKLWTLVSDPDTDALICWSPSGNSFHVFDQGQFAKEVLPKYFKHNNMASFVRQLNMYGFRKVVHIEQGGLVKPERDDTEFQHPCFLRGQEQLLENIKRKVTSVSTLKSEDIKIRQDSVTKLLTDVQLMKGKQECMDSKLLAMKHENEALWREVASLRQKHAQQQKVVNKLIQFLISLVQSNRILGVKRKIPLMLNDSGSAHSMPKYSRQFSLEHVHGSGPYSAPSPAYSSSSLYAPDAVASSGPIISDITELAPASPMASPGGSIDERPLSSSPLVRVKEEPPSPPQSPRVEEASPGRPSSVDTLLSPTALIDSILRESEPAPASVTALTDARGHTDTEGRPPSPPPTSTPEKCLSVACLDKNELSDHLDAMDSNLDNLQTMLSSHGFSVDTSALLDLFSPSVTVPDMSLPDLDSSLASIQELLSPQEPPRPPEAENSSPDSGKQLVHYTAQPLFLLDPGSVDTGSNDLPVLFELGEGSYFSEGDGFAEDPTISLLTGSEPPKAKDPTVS
sequence,measurement,setting,value
ACTTGG,binding signal,FEV,"1.17 fold enrichment (6-mer frequency, TF over GST control)"
same,binding signal,ETV5,"1.21 fold enrichment (6-mer frequency, TF over GST control)"
same,binding signal,HSF1,"1.09 fold enrichment (6-mer frequency, TF over GST control)"
same,binding signal,SPIC,"1.27 fold enrichment (6-mer frequency, TF over GST control)"
same,binding signal,ELF4,"1.31 fold enrichment (6-mer frequency, TF over GST control)"
same,binding signal,ELK4,"1.28 fold enrichment (6-mer frequency, TF over GST control)"
same,binding signal,ETV2,"1.15 fold enrichment (6-mer frequency, TF over GST control)"
same,binding signal,ELF3,"1.36 fold enrichment (6-mer frequency, TF over GST control)"
same,binding signal,CRX,"1.1 fold enrichment (6-mer frequency, TF over GST control)"
same,binding signal,ETV1,"1.25 fold enrichment (6-mer frequency, TF over GST control)"
same,binding signal,ERF,"1.28 fold enrichment (6-mer frequency, TF over GST control)"
same,binding signal,ETV3L,"1.15 fold enrichment (6-mer frequency, TF over GST control)"
same,binding signal,ETS2,"1.16 fold enrichment (6-mer frequency, TF over GST control)"
same,binding signal,SPDEF,"1.21 fold enrichment (6-mer frequency, TF over GST control)"
same,binding signal,ETV7,"1.2 fold enrichment (6-mer frequency, TF over GST control)"
same,binding signal,ELF5,"1.16 fold enrichment (6-mer frequency, TF over GST control)"
same,binding signal,ETV3,"1.2 fold enrichment (6-mer frequency, TF over GST control)"
same,binding signal,ETV6,"1.16 fold enrichment (6-mer frequency, TF over GST control)"
